Results on one compound are retold here after PubChem BioAssay AID720649 (The Scripps Research Institute Molecular Screening Center, 2013).

A short description of this test: TO-PRO-1 dye complex inhibitors on d(CAG) DNA, dose response, counter-screen, biochemical, fluorescence, late stage (AID 720649). As to conditions: d(CAG) DNA duplex TO-PRO-1 dye displacement.

Some of the results follow. Calls of active or inactive are those of the source. No rule for the calls is given here.

For the compound `Cc1noc(NS(=O)(=O)c2ccc(NC(=O)c3oc4ccc(F)cc4c3C)cc2)c1C`, the IC50 is 4.19 µM (active).
